Assay results taken from the OligoGym collection.

Target: CYLC1
Experiment: pooled miR-30 sensor sort-seq; sequence = guide strand
Settings: shRNA
Further: reference of the scale not given here.

Sequence | sensor-assay potency score (higher = more potent)
TTGATGGAGGAACTCTACCTGT | -0.867
TTTAGTTTTCTCTTCTACTATT | -1.07
TTTCTTGGAATCTTTCTTCAAA | -0.0994
TTCATCTTTCTGACTCTCCTTT | 0.625
TATCTTTTTGTGAACAATTTTT | -1.47
TTGACTTCTTGGATTGTTCATT | -0.552
TGAATCTTTCTTAGCATCCTTT | -0.674
TTGTTGCATATGAACCTCCTTT | -0.831
TTCAGTATCTGAACCTTTGATT | -0.393
TAATTTTTTCTTATCCTTCTTT | 0.0107
TATGGGATCATTACTAGTCTTT | -0.233
TTGTCATGTCTAGTAACTGTTA | -0.717
TTGCATCCTTTGCATCTCCTGA | -0.744
TTTTTCTTAACTTTCTTTGAAT | -0.75
TATTATCTGTCTTTGAATCTTT | 0.0737
TTGGATGACATTCTGAATCCTC | 0.399
TTGAATGTAGTCTTTTTGGATG | -0.77
TTGATTTATCATTTGTACCTCT | 0.236
TTTATCATTTGTACCTCTCTGG | 0.594
TTATTCTGTGAGTAATTCCTTA | -0.37
TTGAATTTGCAGATGTGCCATC | -0.566
TTTCTTGTCATCTTTCTTGACA | -0.649
